According to PubChem BioAssay:
For some of these results: Potency and affinity values are given separately. Active and inactive are the calls of the source. Unless noted, how the calls were made is not given here.

Columns and labels:
[1] = antimalarial activity against Dd2 strain (AID 2302;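 active means growth inhibition above 50% at the single 2 µM test dose, taken to imply half-maximal potency below 2 µM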;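 further: 0% = DMSO untreated growth and 100% = chloroquine plus artemisinin killed control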); conditions: P. falciparum Dd2 in RBCs, LDH growth readout, 72 h; at 2 µM; stronger effect = higher value
[2] = human hepatoma cell viability loss – ATP luminescence, cytotoxicity control for P. falciparum antimalarial project, primary screen (AID 2303;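 active means inhibition above 50%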;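 further: 0% = DMSO wells and 100% = digitonin-killed cells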); conditions: HepG2 viability, 24-48 h, at 10 µM, stronger effect = higher value
[3] = molecular target: L-lactate dehydrogenase (Plasmodium falciparum (isolate CDC / Honduras)) (UniProt Q27743); test: PfLDH activity inhibition – cell lysate, 3D7 strain, counter-screen for P. falciparum growth inhibition project (AID 2304);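 further: 0% = vehicle and 100% = reference inhibitor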; conditions: P. falciparum 3D7 crude extract, LDH APAD/NBT absorbance; at 2 µM; stronger effect = higher value
Sequence of L-lactate dehydrogenase (Plasmodium falciparum (isolate CDC / Honduras)) (Q27743 whole entry, looked up): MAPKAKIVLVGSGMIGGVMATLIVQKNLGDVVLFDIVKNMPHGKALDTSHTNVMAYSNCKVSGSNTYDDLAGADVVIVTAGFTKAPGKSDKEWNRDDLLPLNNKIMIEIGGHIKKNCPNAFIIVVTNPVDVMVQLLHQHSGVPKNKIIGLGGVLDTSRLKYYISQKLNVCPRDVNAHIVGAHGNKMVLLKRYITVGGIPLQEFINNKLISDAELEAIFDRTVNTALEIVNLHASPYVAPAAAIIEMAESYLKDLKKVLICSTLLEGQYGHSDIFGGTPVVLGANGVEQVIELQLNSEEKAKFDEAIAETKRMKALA

[4] = inhibition of 3D7 malaria parasite growth – strain 3D7 (AID 2306);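 further: 0% = DMSO wells and 100% = chloroquine plus artemisinin control wells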; conditions: P. falciparum 3D7 erythrocytic growth, LDH absorbance, 72 h; at 2 µM; stronger effect = higher value
[5] = molecular target: Calcium-dependent protein kinase 1 (Plasmodium falciparum (isolate 3D7)) (UniProt P62344); test: PfCDPK1 kinase inhibitors, biochemical, TCAMS library (AID 1159585; cut-off not given, nearly all actives have IC50 up to about 0.98 µM;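 further: inhibitors leave more ATP so luminescence rises with inhibition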); conditions: recombinant PfCDPK1, Kinase-Glo ATP depletion luminescence
Sequence of Calcium-dependent protein kinase 1 (Plasmodium falciparum (isolate 3D7)) (P62344 whole entry, looked up): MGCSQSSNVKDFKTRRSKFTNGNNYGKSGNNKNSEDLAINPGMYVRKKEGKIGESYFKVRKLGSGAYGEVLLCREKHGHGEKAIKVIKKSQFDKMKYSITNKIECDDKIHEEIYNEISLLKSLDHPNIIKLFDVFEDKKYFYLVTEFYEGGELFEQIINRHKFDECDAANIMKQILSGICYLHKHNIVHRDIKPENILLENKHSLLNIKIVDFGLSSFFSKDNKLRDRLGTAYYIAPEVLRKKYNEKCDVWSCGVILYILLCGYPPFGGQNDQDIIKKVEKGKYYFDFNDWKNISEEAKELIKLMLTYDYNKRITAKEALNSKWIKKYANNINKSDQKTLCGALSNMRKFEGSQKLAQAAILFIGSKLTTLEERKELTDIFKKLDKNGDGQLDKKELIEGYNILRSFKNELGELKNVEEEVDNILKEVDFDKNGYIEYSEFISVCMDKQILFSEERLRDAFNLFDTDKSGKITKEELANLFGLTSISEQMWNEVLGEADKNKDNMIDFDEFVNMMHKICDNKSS

[6] = molecular target: Plasmodium falciparum protein kinase 6 (PK6, PF3D7_1337100) (UniProt Q8IDW1); test: PfPK6 kinase inhibitors, biochemical, TCAMS library (AID 1159586); conditions: recombinant PfPK6, Kinase-Glo ATP depletion luminescence
Sequence of Plasmodium falciparum protein kinase 6 (PK6, PF3D7_1337100) (Q8IDW1 1-305): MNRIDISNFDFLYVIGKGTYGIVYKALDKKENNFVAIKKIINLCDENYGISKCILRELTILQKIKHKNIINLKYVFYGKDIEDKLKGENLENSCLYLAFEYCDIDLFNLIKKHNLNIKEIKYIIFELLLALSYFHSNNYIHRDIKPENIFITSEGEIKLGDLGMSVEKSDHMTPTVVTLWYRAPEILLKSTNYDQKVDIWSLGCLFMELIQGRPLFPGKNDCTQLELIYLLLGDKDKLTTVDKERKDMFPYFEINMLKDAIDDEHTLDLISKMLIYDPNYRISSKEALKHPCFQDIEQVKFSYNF

[7] = molecular target: Protein kinase 7 (PK7), Plasmodium falciparum 3D7 (PF3D7_0213400) (UniProt Q7YTF7); test: inhibition of Plasmodium PK7 catalytic activity – biochemical, TCAMS antimalarial set, Kinase-Glo luminescence (AID 1159587); conditions: recombinant PfPK7, Kinase-Glo ATP depletion luminescence
Sequence of Protein kinase 7 (PK7), Plasmodium falciparum 3D7 (PF3D7_0213400) (Q7YTF7 1-343): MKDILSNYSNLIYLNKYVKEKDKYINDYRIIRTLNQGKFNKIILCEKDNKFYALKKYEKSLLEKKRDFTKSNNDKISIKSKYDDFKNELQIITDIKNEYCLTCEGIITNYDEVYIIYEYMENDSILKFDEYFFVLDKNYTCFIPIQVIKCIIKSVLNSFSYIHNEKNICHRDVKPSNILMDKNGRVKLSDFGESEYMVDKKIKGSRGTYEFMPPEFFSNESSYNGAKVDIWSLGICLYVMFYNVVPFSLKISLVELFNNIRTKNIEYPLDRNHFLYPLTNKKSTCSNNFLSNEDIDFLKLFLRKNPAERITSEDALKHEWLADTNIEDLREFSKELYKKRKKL

[8] = molecular target: Calcium-dependent protein kinase 4 (Plasmodium falciparum (isolate 3D7)) (UniProt Q8IBS5); test: PfCDPK4 kinase inhibitors, biochemical, TCAMS library (AID 1159588; cut-off not given, nearly all actives have IC50 up to about 0.91 µM); conditions: recombinant PfCDPK4, Kinase-Glo ATP depletion luminescence
Sequence of Calcium-dependent protein kinase 4 (Plasmodium falciparum (isolate 3D7)) (Q8IBS5 whole entry, looked up): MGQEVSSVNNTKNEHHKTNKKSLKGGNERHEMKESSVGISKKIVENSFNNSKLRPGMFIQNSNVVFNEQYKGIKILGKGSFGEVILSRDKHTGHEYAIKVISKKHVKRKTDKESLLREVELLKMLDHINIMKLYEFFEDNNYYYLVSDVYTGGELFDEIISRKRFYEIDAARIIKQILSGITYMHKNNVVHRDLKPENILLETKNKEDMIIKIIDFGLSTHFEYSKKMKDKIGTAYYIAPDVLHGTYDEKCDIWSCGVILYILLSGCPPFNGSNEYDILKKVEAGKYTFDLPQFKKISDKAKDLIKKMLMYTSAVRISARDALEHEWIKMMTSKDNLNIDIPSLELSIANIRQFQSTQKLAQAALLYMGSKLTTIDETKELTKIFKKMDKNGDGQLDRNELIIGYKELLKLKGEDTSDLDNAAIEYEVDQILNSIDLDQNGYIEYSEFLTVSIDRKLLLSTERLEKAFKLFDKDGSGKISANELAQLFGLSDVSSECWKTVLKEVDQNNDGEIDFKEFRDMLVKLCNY

CN1CCCN(Cc2ccc(-c3ccc(NC(=O)c4ccc(Cl)cc4)cc3)cc2)CC1
active: growth inhibition [1] 67% | inhibition [2] 58% | growth inhibition [4] 96%
inactive: inhibition [3] 3% | outcome [5] | outcome [6] | outcome [7] | outcome [8]

COc1ccc(CNCc2cccc(-c3ccc(-c4nc5ccccc5[nH]4)cc3)c2)cc1
inactive: inhibition [2] 22% | inhibition [3] 2% | outcome [5] | outcome [6] | outcome [7] | outcome [8]
active: growth inhibition [1] 60% | growth inhibition [4] 101%

Cc1ccc(Cn2nc(Cl)c(N3CCNCC3)cc2=O)cc1NC(=O)Nc1ccc(-c2ccccc2)cc1
inactive: inhibition [3] -5% | outcome [5] | outcome [6] | outcome [7] | outcome [8]
active: growth inhibition [1] 97% | inhibition [2] 100% | growth inhibition [4] 98%

Cc1cc(-c2nc3ccc(N4CCN(C)CC4)cc3[nH]2)nn1Cc1cc(Cl)ccc1OCC(C)C
inactive: inhibition [2] 41% | inhibition [3] 1% | outcome [5] | outcome [6] | outcome [7] | outcome [8]
active: growth inhibition [1] 67% | growth inhibition [4] 99%

Cc1ccccc1C1CCN(C2CCC(NC(=O)/C=C/c3cccc(Cl)c3F)CC2)CC1 (stereo not drawn)
active: inhibition [2] 87% | growth inhibition [4] 101%
inactive: growth inhibition [1] 37% | inhibition [3] 4% | outcome [5] | outcome [6] | outcome [7] | outcome [8]

CNC(=O)C1Cc2c([nH]c3cc(Br)ccc23)C2(CCN(CCc3ccccc3)CC2)N1 (stereo not drawn)
active: growth inhibition [4] 101%
inactive: growth inhibition [1] 31% | inhibition [2] 10% | inhibition [3] -8% | outcome [5] | outcome [6] | outcome [7] | outcome [8]

CN1CCCN(Cc2cccc(-c3cccc(NC(=O)c4cccc(C#N)c4)c3)c2)CC1
active: growth inhibition [4] 95%
inactive: growth inhibition [1] 33% | inhibition [2] 18% | inhibition [3] 2% | outcome [5] | outcome [6] | outcome [7] | outcome [8]

CCCc1ccc(Nc2nc(C)cc(N(CC)CCCN3CCCCC3)n2)cc1
active: growth inhibition [1] 95% | growth inhibition [4] 101%
inactive: inhibition [2] 48% | inhibition [3] 5% | outcome [5] | outcome [6] | outcome [7] | outcome [8]

COc1ccc(C2=CCN(c3ccc(Cl)c(Cl)c3)C2=O)cc1OCCN1CCCCC1
active: growth inhibition [1] 99% | growth inhibition [4] 97%
inactive: inhibition [2] 19% | inhibition [3] -2% | outcome [5] | outcome [6] | outcome [7] | outcome [8]

COC(=O)c1sc2ccccc2c1NC(=O)c1ccc(C)c(C)c1
active: growth inhibition [4] 88%
inactive: growth inhibition [1] 48% | inhibition [2] 4% | inhibition [3] -7% | outcome [5] | outcome [6] | outcome [7] | outcome [8]

O=[N+]([O-])c1cccc(C(Nc2ccccn2)c2ccc3cccnc3c2O)c1 (stereo not drawn)
inactive: growth inhibition [1] 29% | inhibition [3] 0% | outcome [5] | outcome [6] | outcome [7] | outcome [8]
active: inhibition [2] 53% | growth inhibition [4] 86%

COc1cc(NC(=O)N2CCOC(CCN3CCC4(CCc5ccccc54)CC3)(c3ccc(Cl)c(Cl)c3)C2)cc(OC)c1 (stereo not drawn)
inactive: inhibition [2] 29% | inhibition [3] 3% | outcome [5] | outcome [6] | outcome [7] | outcome [8]
active: growth inhibition [1] 50% | growth inhibition [4] 87%

CNC(=O)Cc1ccc(C(=O)Nc2cccc(-c3ccc(-c4nc5c(C)cccc5[nH]4)s3)c2)cc1
inactive: growth inhibition [1] 25% | inhibition [3] 0% | outcome [5] | outcome [6] | outcome [7] | outcome [8]
active: inhibition [2] 66% | growth inhibition [4] 91%

Cc1onc(-c2ccccc2Cl)c1C(=O)Nc1cc(Cl)c(Cl)cc1Cl
inactive: inhibition [2] 3% | inhibition [3] 7% | outcome [5] | outcome [6] | outcome [7] | outcome [8]
active: growth inhibition [1] 57% | growth inhibition [4] 90%

CCN(CC)CCCNc1ncc2c(-c3ccc(NC(=O)Nc4cc(C(F)(F)F)ccc4F)cc3)nn(C)c2n1
active: growth inhibition [1] 74% | inhibition [2] 81% | growth inhibition [4] 99%
inactive: inhibition [3] -3% | outcome [5] | outcome [6] | outcome [7] | outcome [8]

Cc1nc(Nc2ccc(C)c(Cl)c2)c2c(C)noc2n1
active: growth inhibition [1] 72% | growth inhibition [4] 94%
inactive: inhibition [2] 0% | inhibition [3] 0% | outcome [5] | outcome [6] | outcome [7] | outcome [8]

CC1CC(C)CN(CC(O)CNC(=O)Nc2ccc(Br)cc2)C1 (stereo not drawn)
active: growth inhibition [4] 94%
inactive: growth inhibition [1] 44% | inhibition [2] 13% | inhibition [3] 5% | outcome [5] | outcome [6] | outcome [7] | outcome [8]

O=C(Nc1ccc(Cl)cc1)Nc1nc2ccc([N+](=O)[O-])cc2[nH]1
inactive: growth inhibition [1] 6% | inhibition [2] -2% | inhibition [3] 3% | outcome [5] | outcome [6] | outcome [7] | outcome [8]
active: growth inhibition [4] 101%

Oc1ccc(CCCNc2nc(NCc3cccc4ccccc34)nc(N3CCNCC3)n2)cc1
inactive: growth inhibition [1] 4% | inhibition [2] 9% | inhibition [3] -1% | outcome [5] | outcome [6] | outcome [7] | outcome [8]
active: growth inhibition [4] 100%

COc1nc(-n2ccc(=N)cc2)nc2ccccc12
inactive: growth inhibition [1] 45% | inhibition [2] 15% | inhibition [3] 1% | outcome [5] | outcome [6] | outcome [7] | outcome [8]
active: growth inhibition [4] 90%

CCN(CC)CCCC(C)Nc1c2ccccc2nc2ccc3ccccc3c12 (stereo not drawn)
inactive: inhibition [2] 24% | inhibition [3] 1% | outcome [5] | outcome [6] | outcome [7] | outcome [8]
active: growth inhibition [1] 89% | growth inhibition [4] 100%

Cc1cccc2[nH]c(-c3cccc(-c4ccc(NC(=O)NC(C)C)cc4)c3)nc12
active: growth inhibition [4] 98%
inactive: growth inhibition [1] 44% | inhibition [2] 30% | inhibition [3] -2% | outcome [5] | outcome [6] | outcome [7] | outcome [8]

CC(C)(C)COc1ccc2c(N)n[nH]c2c1
active: growth inhibition [4] 90%
inactive: growth inhibition [1] 8% | inhibition [2] 31% | inhibition [3] 4% | outcome [5] | outcome [6] | outcome [7] | outcome [8]

Oc1ccc2ccccc2c1CNC1CCCCCC1
active: growth inhibition [4] 83%
inactive: growth inhibition [1] 33% | inhibition [2] 9% | inhibition [3] 5% | outcome [5] | outcome [6] | outcome [7] | outcome [8]

COc1ccc(O)c(C(=O)NCCc2ccc(OC)c(-c3ccc(C(C)(C)C)cc3)c2)c1
inactive: inhibition [2] 11% | inhibition [3] 5% | outcome [5] | outcome [6] | outcome [7] | outcome [8]
active: growth inhibition [1] 91% | growth inhibition [4] 88%

CCOC(=O)C1=C(C)NC2=C(C(=O)CCC2)C1c1cn(Cc2ccc(Cl)cc2Cl)nc1-c1ccccc1 (stereo not drawn)
active: growth inhibition [1] 96% | growth inhibition [4] 100%
inactive: inhibition [2] -5% | inhibition [3] -2% | outcome [5] | outcome [6] | outcome [7] | outcome [8]

Cc1cc(N[C@@H](Cc2ccccc2)C(=O)NCCc2ccccc2)nc(NCC2CCCCC2)n1
active: growth inhibition [1] 95% | growth inhibition [4] 101%
inactive: inhibition [2] 24% | inhibition [3] -2% | outcome [5] | outcome [6] | outcome [7] | outcome [8]

COc1ccc(NC(=O)[C@H](CC(C)C)Nc2cc(C)nc(NCCOc3ccccc3)n2)cc1
active: growth inhibition [1] 65% | growth inhibition [4] 100%
inactive: inhibition [2] -1% | inhibition [3] 4% | outcome [5] | outcome [6] | outcome [7] | outcome [8]

Cc1ccc2c(=O)cc(CCc3cccc(F)c3F)n(CC(=O)N(Cc3ccc(-c4ccc(C(F)(F)F)cc4)cc3)C3CCN(C(C)C)CC3)c2n1
active: inhibition [2] 58% | growth inhibition [4] 100%
inactive: growth inhibition [1] 49% | inhibition [3] -2% | outcome [5] | outcome [6] | outcome [7] | outcome [8]

COc1ccccc1CN1CCC(NC(=O)c2ccc(-c3cccc(C(F)(F)F)c3)s2)CC1
inactive: growth inhibition [1] 12% | inhibition [3] -2% | outcome [5] | outcome [6] | outcome [7] | outcome [8]
active: inhibition [2] 83% | growth inhibition [4] 85%

COc1ccc(C2CCN(C#N)C2)cc1OC1CCCC1 (stereo not drawn)
active: growth inhibition [1] 97% | growth inhibition [4] 102%
inactive: inhibition [2] 9% | inhibition [3] 2% | outcome [5] | outcome [6] | outcome [7] | outcome [8]

COc1cc2nc(C)nc(Nc3ccc(Cc4ccccc4)cc3)c2cc1OC
active: growth inhibition [1] 99% | growth inhibition [4] 101%
inactive: inhibition [2] 16% | inhibition [3] -1% | outcome [5] | outcome [6] | outcome [7] | outcome [8]

CC1CCN(Cc2c(O)ccc3c(=O)c(-c4nc5ccccc5s4)c(N)oc23)CC1
inactive: inhibition [2] 2% | inhibition [3] -6% | outcome [5] | outcome [6] | outcome [7] | outcome [8]
active: growth inhibition [1] 99% | growth inhibition [4] 98%

CC(C)CCN1CCC(Oc2ccc(NC(=O)c3ccccc3)cc2Cl)CC1
active: growth inhibition [1] 88% | growth inhibition [4] 87%
inactive: inhibition [2] 17% | inhibition [3] 5% | outcome [5] | outcome [6] | outcome [7] | outcome [8]

COc1ccc2nccc([C@@H](O)CN3[C@@H]4CC[C@H]3CC(NCc3ccc5c(n3)NC(=O)CS5)C4)c2n1 (stereo partly drawn)
active: growth inhibition [4] 99%
inactive: growth inhibition [1] 11% | inhibition [2] -1% | inhibition [3] 4% | outcome [5] | outcome [6] | outcome [7] | outcome [8]

CCCNCc1ccc(-c2ccc(CN(CCOC)C(=O)c3ccco3)cc2)nc1
inactive: growth inhibition [1] 21% | inhibition [2] 1% | inhibition [3] -7% | outcome [5] | outcome [6] | outcome [7] | outcome [8]
active: growth inhibition [4] 91%

CSc1ccc(C=CC(=O)NC(=O)c2ccccc2O)cc1
inactive: inhibition [2] 2% | inhibition [3] 4% | outcome [5] | outcome [6] | outcome [7] | outcome [8]
active: growth inhibition [1] 96% | growth inhibition [4] 97%

O=C(NCCCCN1CCC(c2ccc3c(c2OCCCO)CCCC3)CC1)c1ccc(-c2ccc(C(F)(F)F)cc2)cc1
inactive: inhibition [3] 1% | outcome [5] | outcome [6] | outcome [7] | outcome [8]
active: growth inhibition [1] 53% | inhibition [2] 98% | growth inhibition [4] 83%

CN1CCC(C(=O)N(Cc2ccc(-c3ccc(CNCCc4ccccc4)cn3)cc2)C2CCN(Cc3ccccc3)CC2)CC1
active: growth inhibition [1] 99% | growth inhibition [4] 100%
inactive: inhibition [2] 24% | inhibition [3] -6% | outcome [5] | outcome [6] | outcome [7] | outcome [8]

COc1ccc(CC(=O)Nc2ccc(Nc3nc(C)cc(N(C)C)n3)cc2)cc1
active: growth inhibition [4] 97%
inactive: growth inhibition [1] 31% | inhibition [2] 17% | inhibition [3] -3% | outcome [5] | outcome [6] | outcome [7] | outcome [8]

CC(C)Oc1cc(-c2ccc(S(C)(=O)=O)cc2)nc(N(Cc2cccc(F)c2F)Cc2cccc(F)c2F)n1
active: growth inhibition [1] 99% | growth inhibition [4] 101%
inactive: inhibition [2] 10% | inhibition [3] 4% | outcome [5] | outcome [6] | outcome [7] | outcome [8]
